Screening results deposited in PubChem by National Center for Advancing Translational Sciences (NCATS).
GLP1R cytotox: cytotoxic in the GLP-1 receptor inverse agonist counter-screen. Potency, µM (titrated, usually from 38.3 µM), for the others: at the highest dose activity change, negative = inhibition, actives largely listed as inhibitors. HEK293 cAMP-luciferase reporter cells, luminescence, 24 h. 410,000 tested, 0.13% active;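 also: loss of luciferase light is scored as toxicity; % is scaled to controls: 0 for no effect and ±100 for the full control effect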
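MLSMR compounds, 24 hr on cells at 37 deg C/5% CO2; luminescence after luciferase reagent (12 min RT). Inhibition counted as the undesired cytotoxic outcome.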
BRCA1 expr up: activators of BRCA1 expression; Potency, µM (highest dose often 46.1 µM), inactives show at the top dose activation, hits mostly activators; MCF7-BRCA1-FFLuc reporter, luminescence, 48 h; response scale: scaled: vehicle 0%, 10 µM genistein 100%; AID 624202; 380,000 tested, 1.1% active; also: nearly all actives have a fitted effect of over 80% in size
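First, MCF7-BRCA1-FFLuc cells (2000/well) attach for 2 h; next, compounds are pin-added and incubated 48 h at 37 °C; finally, luciferase reagent is added and luminescence read after 15 min.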
GLP-1R inv ag: acts as inverse agonist at human GLP-1 receptor; 410,000 tested, 1.6% active; P43220; HEK293 GLP-1R CRE-luciferase, luminescence, 24 h; GLP-1R form is constitutively active; Potency, µM (series often up to 38.3 µM), for the others: top-dose activity change, negative = inhibition, usual class: inhibitors; AID 624417; also: % is scaled to controls: 0 for no effect and ±100 for the full control effect; nearly all actives have a fitted effect of over 55% in size
Target sequence (P43220 whole entry, looked up): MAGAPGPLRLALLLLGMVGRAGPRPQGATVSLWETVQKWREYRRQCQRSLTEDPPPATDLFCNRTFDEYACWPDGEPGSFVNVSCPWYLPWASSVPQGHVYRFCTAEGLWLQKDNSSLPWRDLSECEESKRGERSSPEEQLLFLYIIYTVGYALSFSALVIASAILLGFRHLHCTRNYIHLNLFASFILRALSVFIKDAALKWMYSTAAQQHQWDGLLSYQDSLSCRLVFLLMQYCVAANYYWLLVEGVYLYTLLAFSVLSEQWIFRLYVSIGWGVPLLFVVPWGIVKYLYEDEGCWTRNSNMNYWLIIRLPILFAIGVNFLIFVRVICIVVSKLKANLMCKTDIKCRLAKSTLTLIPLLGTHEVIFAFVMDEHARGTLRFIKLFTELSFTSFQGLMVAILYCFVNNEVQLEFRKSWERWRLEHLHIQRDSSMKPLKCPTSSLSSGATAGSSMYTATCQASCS
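Cells are plated, allowed 12 hours at 37 deg C, then treated with compounds for 24 hr before luciferase detection reagent is added and luminescence is read after 12 min at room temperature. The HEK293 line carries constitutively active GLP-1R with a cAMP-responsive reporter.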
GLP-1R agonist: activates the human GLP-1 receptor | HEK293 GLP-1R CRE-luciferase, luminescence, 4-6 h; cells express a hypersensitive GLP-1R form | Potency, µM (doses to about 45.6 µM), for inactives: at the highest dose activation, actives largely listed as activators | 380,000 tested, 0.007% active | AID 624172; also: % of control where 0% means no effect
* hit, by the source's call; ? = inconclusive; / = no result given. Shown are actives, neighbours in structure and some others; about 2.6% of the full set was active somewhere. Calls follow the shape of the dose curve; as a rule, active = well fitted curve in the direction sought with a large enough effect; inconclusive = small, poorly fitted or top-dose-only effect, or another doubt; inactive = no such curve, though single readings can be large; an effect the other way counts as inactive or inconclusive. Potency is read from the fitted curve at half-maximal effect.

SMILES | GLP1R cytotox | BRCA1 expr up | GLP-1R inv ag | GLP-1R agonist
CC1CC(C)CN(S(=O)(=O)c2ccc(C(=O)NCc3ccc4c(c3)OCO4)cc2)C1 (stereo not drawn) | 22% | -34% | 10µM* | 5%
O=C(c1ccc2c(c1)N(Cc1ccccc1)C(=O)c1ccccc1S2(=O)=O)N1CCN(c2ccccn2)CC1 | 4% | / | 5% | /
Cc1cc(=O)n2nc(N3CCC(C(=O)Nc4ccc(Br)c(C)c4)CC3)sc2n1 | 0% | 9% | 5% | /
COc1cccc(C(=O)NCC(=O)N2CCN(c3ccc(C(F)(F)F)cn3)CC2)c1 | 6% | -23% | -6% | 17%
Cc1ccc(Cn2nc(C)cc2C(=O)Nc2ccc(Cl)cc2)cc1 | 0% | 16% | 4.5µM* | 13%
Cc1ccc(C)c(C(=O)CSc2nnc(C)s2)c1 | 2% | 49% | -19% | -4%
O=C(CSC(=S)N1CCCCC1)c1ccccc1 | -3% | -2% | ? | -2%
N#CCCN1CCN(C(=S)c2ccc(-c3cccc(Cl)c3)o2)CC1 | -24% | 10µM* | ? | 25%
Cc1cccc(N2CCN(C(=O)CCCn3c(=O)[nH]c4ccsc4c3=O)CC2)c1C | 0% | 14% | 6% | 0%
CCN1CCN(c2ccc(Nc3ccnc4ccccc34)cc2)CC1 | -17% | -35% | 3.5µM* | -5%
CCCCN1CC(COCc2ccccc2)Oc2cccc(OCCN3C(=O)[C@@H]4[C@H](C3=O)C3C=C[C@H]4C3)c2S1(=O)=O (stereo partly drawn) | -20% | -46% | 10µM* | -1%
Cc1ccc(N(C)C(CNS(=O)(=O)c2ccccc2)c2ccccc2)cc1 (stereo not drawn) | 2% | / | 10µM* | /
O=C1C=CCC(/C=C/c2ccccc2)O1 (stereo not drawn) | -15% | -75% | 2.5µM* | 5%
Cc1cc(C)cc(NC(=O)CCc2nnc3n(CC(C)C)c(=O)c4ccccc4n23)c1 | 9% | / | 4% | /
Cn1cc(-c2ccc(C(=O)Nc3cccc(Oc4ccccc4)c3)c3occc23)cn1 | 3% | 11µM* | 15% | 6%
Cc1ccc(C(=O)NC(NC(=S)Nc2ccc(S(N)(=O)=O)cc2)C(Cl)(Cl)Cl)cc1 (stereo not drawn) | -25% | -11% | 5.6µM* | -6%
Cc1sc(NC(=O)c2ccco2)c(CN2CCCCC2)c1C | 3% | -27% | 6.3µM* | 0%
CC(=O)Oc1ccc(C(=O)Nc2ccc3c(c2)OCCO3)cc1 | 8% | ? | ? | 0%
c1ccc(CCSc2nccn2-c2ccccc2)cc1 | 4% | ? | ? | 7%
COC(=O)c1c(NC(=O)COc2ccc(OC)cc2)sc2c1CCC(C)C2 (stereo not drawn) | -19% | / | ? | /
Cc1cc(NC(=S)NC(=O)C2CC2)ccc1Br | ? | -37% | ? | 0%
COc1ccc(OC)c(NC(=O)CSC2=Nc3ccccc3C3=NC(CC(=O)NCc4ccco4)C(=O)N23)c1 (stereo not drawn) | 17% | / | 11µM* | /
Clc1ccc(-c2cc3ccccc3nc2N2CCOCC2)cc1 | 3% | -18% | 10µM* | 7%
CC(=O)N1CCc2c(sc3c2c(=O)n(CCc2ccccc2)c(=O)n3Cc2ccc(F)cc2)C1 | -9% | -58% | ? | 0%
CN(C)CCCN(C(=O)c1ccc2c(c1)CCCC2)c1nc2ccc(F)cc2s1 | ? | -57% | 7% | -11%
SMILES | GLP1R cytotox | BRCA1 expr up | GLP-1R inv ag | GLP-1R agonist
COc1ccc2oc(=N)c(C(=O)Nc3ccccc3Cl)cc2c1 | 3% | 4.5µM* | 12% | -8%
COc1cc(NC(=O)c2ccc(S(=O)(=O)N(C)c3ccccc3)cc2)cc(OC)c1 | -12% | -25% | 10µM* | 2%
CCC(CO)Nc1ccn2nc(-c3cc(OC)c(OC)c(OC)c3)cc2n1 (stereo not drawn) | 3% | -24% | 10% | 9%
O=C(Nc1ccccc1F)NC1CCCCCCC1 | -7% | 3.5µM* | ? | 17%
N/C(=N\OC(=O)/C=C/c1ccccc1Cl)c1cccnc1 | 11% | 4µM* | 15% | 11%
COCCN=C1NN=C(c2ccc(C)c([N+](=O)[O-])c2)CS1 | 2% | 3.2µM* | 27% | 20%
Oc1ccc(CN2CCCCC2)c2cccnc12 | ? | -86% | 0% | -12%
O=C(Nc1cccc(F)c1)N(Cc1ccc(Cl)cc1)CC(O)C(F)(F)F (stereo not drawn) | ? | -67% | 5.6µM* | -19%
Cc1ccc(S(=O)(=O)NC(C)(C)CN2CCC(Cc3ccccc3)CC2)cc1 | -30% | -20% | 2.5µM* | 3%
CCCS/C(N)=N/N=C/c1cc(C)ccc1O | -16% | ? | ? | ?
O=[N+]([O-])c1ccc(COc2ccc(CN3CCCC3)cc2)cc1 | 21% | ? | ? | -2%
Cc1ccc(S(=O)(=O)N2CCCC(C(=O)NCCc3ccc4c(c3)OCO4)C2)cc1 (stereo not drawn) | 15% | -19% | 13µM* | -6%
Cc1cc(C)c(-c2csc(NC(=O)/C=C/c3cccs3)n2)c(C)c1 | 17% | -12% | 3.2µM* | -19%
COc1ccc(CCNC(=O)c2ccc(CN3CCC(Cc4ccccc4)CC3)cc2)cc1OC | 11% | -60% | 9% | 8%
CCCC1=Nc2cc(C(=O)NC3CCCC3)ccc2Sc2ccc(C)cc21 | -23% | / | ? | /
CC1(C(=O)NCc2ccco2)Cc2c(-c3cccc(C(F)(F)F)c3)ccnc2O1 (stereo not drawn) | ? | -52% | 2.2µM* | 16%
COc1ccc2[nH]c3c(c2c1)CCN(C(=O)c1cccc(Cl)c1)C3c1ccc(F)cc1 (stereo not drawn) | 2% | -28% | 4.5µM* | 0%
O=C(NC(=S)Nc1ncccn1)c1ccc(F)cc1 | 9% | ? | 0% | 11%
O=C(c1ccc(Cl)c(Cl)c1)N1CCC(=O)N(C(COCc2ccc(Cl)cc2)Cc2ccccc2)CC1 (stereo not drawn) | 16% | -34% | 10µM* | 0%
Cc1cccc(NC(=O)c2ccc(OCC3CCCO3)cc2)c1C (stereo not drawn) | -27% | 14µM* | 8% | 1%
CCOC(=O)C1CCN(C(=O)c2cc3cc(C)ccc3[nH]2)CC1 | 2% | 2.8µM* | 9% | 19%
O=C(CN1C(=O)NC(c2ccccc2)(c2ccccc2)C1=O)N1CCN(c2ccccc2F)CC1 | -2% | -14% | ? | -5%
O=C(CN1CCN(C(c2ccccc2)c2ccccc2)CC1)N1N=CCC1c1ccccc1 (stereo not drawn) | -21% | -21% | 11µM* | 9%
CCOc1ccccc1N(C)C(=O)Cn1cnc2onc(-c3ccc(F)cc3)c2c1=O | 1% | 19% | 8% | -4%
Cc1cc(C(=O)Nc2ccc([N+](=O)[O-])cn2)cs1 | -18% | 3.2µM* | 2% | 19%
CC(C)(CO)NS(=O)(=O)c1ccc2c(c1)Cc1cc(S(=O)(=O)NC(C)(C)CO)ccc1-2 | -3% | -2% | 56% | 1%
CO[C@@]1(NC(=O)CSC(F)F)C(=O)N2C(C(=O)O)=C(CSc3nnnn3CCO)CO[C@@H]21 | / | / | / | 6%
